Where “and” joins values, the source holds several entries; their conditions need not be identical. Equal entries are not always repeated. Inconclusive results are not listed. The source holds several records for some structures; these can differ, active in one and inactive in another. Calls of active or inactive are those of the source. Calls follow the shape of the dose curve; as a rule, active = well fitted cell-killing curve with a large enough effect; inconclusive = small, poorly fitted or top-dose-only effect, or effect the other way; inactive = no such curve, though single readings can be large or run the other way.
Assay: Viability qHTS for spleen associated tyrosine kinase inhibitor (SYKi) drug resistant MV4-11 cells (AID 1963824); also: nearly all actives have a fitted effect of over 35% in size
Settings: SYKi-resistant MV4-11 viability, CellTiter-Glo, 72 h; series mostly up to 45 µM; viability, % of control: at the top concentration
Procedure, shortened: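 SYK-inhibitor-resistant MV4-11 AML cells were seeded at 500 per well onto compound and cultured 72 hours (37 °C, 5% CO2). CellTiter-Glo was then added, and after 10 min at room temperature, luminescence gave viability.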
In the case of `Cc1ccccc1N=Nc1ccc(N=Nc2c(O)ccc3ccccc23)c(C)c1`, the “viability, % of control” value is reported as 65.3% (inactive).
With `O=C(NOCCO)c1cc(CN2OCCCC2=O)c(F)c(F)c1Nc1ccc(I)cc1F` the Potency was 0.0651 µM (active).
With `COc1cc(C)c(/C=C/C(C)=C/C=C/C(C)=C/C(=O)O)c(C)c1C` the Potency was 4.68 µM (active).
With `CC[C@H](Nc1ncnc2nc[nH]c12)c1nc2cccc(F)c2c(=O)n1-c1ccccc1` the viability, % of control was 61.7% [at 9.25 µM] (inactive).
For `Cc1ccccc1N1CCN(CCc2nnc3n2CCCC3)CC1`, the “viability, % of control” value was 80.7% (inactive).
With `CC(CSC(=O)c1ccccc1)C(=O)N1C[C@@H](Sc2ccccc2)C[C@H]1C(=O)O` (stereo not given in full) the “viability, % of control” value was 80.5% [at 17.3 µM] (inactive).
With `Cc1ccc(-c2ncc(Cl)cc2-c2ccc(S(C)(=O)=O)cc2)cn1` the “viability, % of control” value was 80.1% (inactive).
With `CC[C@]1(O)CC2CN(CCc3c([nH]c4ccccc34)[C@@](C(=O)OC)(c3cc4c(cc3OC)N(C)[C@H]3[C@@](O)(C(=O)OC)[C@H](OC(C)=O)[C@]5(CC)C=CCN6CC[C@]43[C@@H]65)C2)C1` (stereo not given in full) the Potency was 65.1 nM (active) and 33.2 nM (active).
For `CN1Cc2c(N)cccc2C(c2ccccc2)C1` (stereo not given), the “viability, % of control” value was 83.2% (inactive).
For `CCN(CC)CCSC(=O)C(c1ccccc1)c1ccccc1`, the “viability, % of control” value was 82.7% (inactive).
With `CC(C)n1ncnc1-c1cn2c(n1)-c1ccc(O[C@@H](C)C(N)=O)cc1OCC2` the Potency was 4.68 µM (active).
With `Cc1c(NC(=O)c2cc(C(N)=O)nc3cc(F)ccc23)c(C(F)(F)F)nn1Cc1ccc(C(C)(C)C)cc1` the Potency was 16.6 µM (active).
In the case of `C=C[C@H]1CN2CCC1C[C@@H]2C(O)c1ccnc2ccc(OC)cc12` (stereo not given in full), the Potency is reported as 14.8 µM (active).
In the case of `Cc1c(-c2c(-c3ccc(F)o3)sc3ncnc(O[C@@H](Cc4ccccc4OCc4ccnn4CC(F)(F)F)C(=O)O)c23)ccc(OCCN2CCN(C)CC2)c1Cl`, the Potency is reported as 0.0132 µM (active).
For `CCCC(=O)Nc1ccc(O)c(C(C)=O)c1`, the “viability, % of control” value was 91% (inactive).
For `COc1cc(O)cc(O)c1`, the “viability, % of control” value was 76.5% (inactive).
With `Cc1cc(/C=c2/sc3nc4ccccc4n3c2=O)c(C)n1-c1ccccc1` the Potency was 10.5 µM (active).
In the case of `CN(C)CCOc1ccc(-c2nc(-c3ccc4c(c3)CC/C4=N\O)c(-c3ccncc3)[nH]2)cc1`, the Potency is reported as 5.9 µM (active).
With `CC1(C)O[C@@H]2C[C@H]3[C@@H]4CCC5=CC(=O)CC[C@]5(C)[C@@]4(F)[C@@H](O)C[C@]3(C)[C@]2(C(=O)CCl)O1` the Potency was 18.8 µM (active).
In the case of `CC1=C(/C=C/C(C)=C/C=C/C(C)=C\C(=O)O)C(C)(C)CCC1`, the Potency is reported as 6.61 µM (active).
For `CN1CCCN(C(=O)c2cccc(-c3ccc(/C=C4/C(=O)Nc5ccc(Cl)cc54)o3)c2)CC1`, the Potency was 0.662 µM (active).
For `CC(C)C(C)(C)C(C)(C)C(C)(C)S`, the Potency was 5.45 µM (active).
For `COc1cc(N)c(Cl)cc1C(=O)NC1CCN(Cc2ccccc2)CC1`, the “viability, % of control” value was 75.1% (inactive).
For `Cc1cc(-n2c(=O)ccc3cnc4[nH]ccc4c32)ccc1F`, the Potency was 18.6 µM (active).
With `Nc1ncnc(Nc2ccc(OCc3ccccc3)c(Cl)c2)c1/C=N/OCCN1CCOCC1` the Potency was 7.42 µM (active).
With `CNCCCOc1cc(F)c(-c2c(Cl)nc3ncnn3c2N[C@@H](C)C(F)(F)F)c(F)c1` the Potency was 0.0372 µM (active).
For `Clc1cccc(C(c2ccc3nc[nH]c3c2)n2ccnc2)c1` (stereo not given), the Potency was “inactive and 18.6 µM (active)”.
For `C/C(=C\c1csc(C)n1)[C@@H]1C[C@@H]2O[C@]2(C)CCC[C@H](C)[C@H](O)[C@@H](C)C(=O)C(C)(C)[C@@H](O)CC(=O)N1`, the Potency was 0.0132 µM (active).
For `CC(C)n1cc(-c2ccc3c(c2)N(C)CC3)c2c(NS(=O)(=O)c3ccn(C)n3)ccnc21`, the Potency was 18.6 µM (active).
With `CC(=O)OC(C)OC(=O)C(C)c1ccc(-c2ccccc2)c(F)c1` (stereo not given) the “viability, % of control” value was 95.4% (inactive).
In the case of `COc1cc2c(cc1OC)CN(C(=O)[C@H](C)N[C@@H](CCc1ccccc1)C(=O)O)[C@H](C(=O)O)C2`, the “viability, % of control” value is reported as 89.6% (inactive).
For `CC(C)C[C@@H]1NC(=O)[C@@H](C(C)C)NC(=O)[C@@H]2CCCN2C(=O)[C@@H](CC(=O)O)NC(=O)[C@@H](Cc2c[nH]c3ccccc23)NC1=O`, the Potency was 9.34 µM (active).
With `CCOC(=O)[C@H]1O[C@@H]1C(=O)N[C@@H](CC(C)C)C(=O)NCCC(C)C` the Potency was 5.9 µM (active).
In the case of `Cc1cc(O)cc2c1[C@]1(C)CC[C@H]3C(C)(C)CCC[C@]3(C)[C@H]1C2`, the viability, % of control is reported as 59.2% [at 4.97 µM] (inactive).
For `C=CCSCC1Nc2cc(Cl)c(S(N)(=O)=O)cc2S(=O)(=O)N1` (stereo not given), the Potency was 10.6 µM (active).
For `CCOc1c(N2CCOCC2)cnn(C)c1=O`, the “viability, % of control” value was 96.6% (inactive).
In the case of `C#C[C@]1(O)CC[C@H]2[C@@H]3CCc4cc(OC)ccc4[C@H]3CC[C@@]21C`, the Potency is reported as 13.3 µM (active).
In the case of `COc1ccc(COc2ccc(Cc3cnc(N)nc3N)cc2OC)cc1`, the Potency is reported as 7.31 µM (active).
With `CN[C@@H]1[C@@H](O)[C@@H](O[C@@H]2[C@@H](O)[C@H](O[C@H]3O[C@H](CN)[C@@H](O)[C@H](O)[C@H]3O)[C@@H](N)C[C@H]2NC(=O)C(O)CN)OC[C@]1(C)O` (stereo not given in full) the “viability, % of control” value was 92% (inactive).
In the case of `CCCCCCCCCCCCCCCC[N+](C)(C)CCN(Cc1ccc(OC)cc1)c1ncccn1`, the Potency is reported as 2.11 µM (active).

Source: PubChem BioAssay (NCATS)
Potency is read from the fitted curve at half-maximal effect.
